Records with an inconclusive call do not appear. Activity calls are given as the source filed them.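 The calls were made as follows, unless noted: active = inhibition over a set limit, the all-compound mean plus 3 SD, in both replicate runs; inconclusive = over that limit in just one replicate run; inactive = at or under that limit in both runs.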

A short description of assay [1]: reducers of endogenous Her2 protein level, primary screen, SKBR3 breast tumor cells, AlphaScreen, ATP viability (AID 461;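 active = Her2 level under about 52% in both replicate screens, with viability over 70% of control, limit read from the data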;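 as to Her2 level: lower value means less Her2 protein in the cells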;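 as to viability: percent of carrier control wells set as 100% viability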). The settings on record: 18-24 h, measured here: SKBR3 viability, ATP luminescence, at 10 µM.
Assay [2] has as its target Receptor tyrosine-protein kinase erbB-2 (Homo sapiens) (UniProt P04626). Described as above. The conditions noted are these: 18-24 h, at 10 µM, stronger effect = lower value.
Assay [3] in a line: SK-BR-3 cell growth inhibitors, pilot screen, 24 h, human (AID 572;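 active = viability at or below 10% of carrier control in both of two separate runs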;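 also: compound exposure lasted between 18 and 24 h rather than exactly 24 h; 100% = carrier-treated control wells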). The settings on record: SK-BR-3 viability, CellTiter-Glo luminescence, at 10 µM, stronger effect = lower value.
The nature of assay [4]: HUVEC growth inhibition – cell-based, human, primary screen (AID 575;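 active = viability at or below 30% in both replicate assays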;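 also: 100% = median of untreated cell wells with 0.1% DMSO on each plate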). The settings on record: HUVEC proliferation, CellTiter-Glo luminescence, 72 h; at 10 µM; stronger effect = lower value.
Assay [5] in a line: growth inhibitors of H69AR lung tumor, primary screen, human, duplicate replicates (AID 580;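 active = viability at or under a set limit in both replicates, limit being median viability minus 3 SD, cut at about 48% in these data, passing the limit was not always enough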;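 also: 100% = mean luminescence of untreated wells and 0% = no signal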). The settings on record: H69AR lung tumor cells viability, ATP luminescence, 72 h; at 10 µM; stronger effect = lower value.
The nature of assay [6]: reversal of MRP1-mediated doxorubicin resistance, pilot screen, H69AR cells, doxorubicin co-treatment (AID 601;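 active = viability loss from added drug above about 55%, and viability with drug at most 40%, in both replicates, limit read from the data, passing the limit was not always enough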). The settings on record: CellTiter-Glo, 72 h, at 10 µM; for differential viability (reversal): stronger effect = higher value.
Assay [7] is described as follows: 384-well plate pilot, post-Golgi transport modulator project, inhibition of yeast transport mutant growth (AID 636; in the data active = inhibition above about 31%). The settings on record: absorbance 615 nm, about 18 h, stronger effect = higher value.
A short description of assay [8]: growth suppression of yeast trafficking mutant, preliminary HTS, modulators of trafficking downstream of Golgi apparatus project, 1536-format plate, OD 615 nm (AID 637; in the data active = inhibition above about 30%). The conditions noted are these: yeast transport mutant growth, absorbance 615 nm, 18 h; stronger effect = higher value.
A short description of assay [9]: OD615 S. cerevisiae growth inhibition, permissive medium, pilot counter-assay, permissive growth control for S. cerevisiae lifespan shortening project (AID 705;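 active = growth inhibition above 25% in both replicates, a cutoff set 3 SD above the mean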). The settings on record: OD615, 24 h, at 10 µM, stronger effect = higher value.
Assay [10] can be described thus: Restrictive medium S. cerevisiae growth inhibition, OD615, pilot screen of yeast lifespan reduction project, restrictive growth control (AID 706;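 active = growth inhibition above a set limit, 3 SD over mean compound inhibition, in both replicates, cut at about 43% in these data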;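 also: modified DeaD lifespan yeast strain shifted to restrictive glucose medium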). The conditions noted are these: OD615, 48 h, at 10 µM, stronger effect = higher value.
A short description of assay [11]: viability gain of MRP-1-high H69AR cells under doxorubicin, pilot screen, MRP-1 activator project, CellTiter-Glo, duplicate (AID 807;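 active = viability increase at or above a cutoff of the median across tested compounds plus 3 SD, cut at about 8.5% in these data, passing the limit was not always enough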;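 also: compound pretreatment 18-22 h then 72 h combined with doxorubicin; 0% = doxorubicin alone and 100% = vehicle without doxorubicin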). The settings on record: H69AR viability with doxorubicin, CellTiter-Glo luminescence; at 10 µM; stronger effect = higher value.
The nature of assay [12]: growth suppression of PTEN-deleted HCT116, pilot screen, cell-based, HCT116 clonal line, CellTiter-Glo (AID 824;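 active = viability at or below 27.92% in each of two runs, the all-compound median minus 4 SD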;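 also: 0% = 20 µM Hyamine control and 100% = vehicle cell control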). The conditions noted are these: 60 h, at 10 µM, stronger effect = lower value.
Assay [13] is described as follows: inhibitors of the yeast RAM network, pilot screen, dse1pr::URA3 reporter, 5-FOA selection (AID 869).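 Also: 0% = DMSO wells with no growth and 100% = 10 µM 1-NA-PP1 with full growth; RAM network block rescues cells from 5-FOA so hits raise OD615 growth.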 The conditions noted are these: S. cerevisiae dse1pr::URA3 5-FOA growth, OD615, 2 d; at 10 µM; stronger effect = higher value; strain carries analog-sensitive mutant Cbk1 kinase.
Assay [14] is described as follows: RAM signaling pathway blockade in yeast – S. cerevisiae, Pdr1DBD-CYC8 efflux-inhibited sensitized strain, primary screen (AID 1298;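 active = RAM network inhibition above 8.4% in each of two replicates, 3 SD over the compound average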;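 also: 0% = DMSO untreated cells without growth and 100% = 10 µM 1-NA-PP1 full growth; higher means more yeast growth rescued from 5-FOA killing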). The conditions noted are these: S. cerevisiae cbk1-as DSE1-URA3 strain, 5-FOA growth OD615, 2 d; at 50 µM; stronger effect = higher value.
The nature of assay [15]: growth suppression of beta-catenin knockout HCT116, pilot screen, human colon tumor cells (AID 823;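 active = cell viability at or below a set limit in both duplicate runs, the limit being the all-compound median minus 4 SD, cut at about 23% in these data, passing the limit was not always enough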;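 also: 0% = wells killed by 20 µM Hyamine and 100% = untreated DMSO cell wells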). The settings on record: CellTiter-Glo, 60 h, at 10 µM, stronger effect = lower value.
Setting [16] is: H69AR cells + 2 uM doxorubicin, measured here: viability with 2 uM doxorubicin, stronger effect = lower value.
Setting [17] is: H69AR cells, compound alone cytotoxicity.

Receptor tyrosine-protein kinase erbB-2 (Homo sapiens), sequence (P04626 whole entry, looked up): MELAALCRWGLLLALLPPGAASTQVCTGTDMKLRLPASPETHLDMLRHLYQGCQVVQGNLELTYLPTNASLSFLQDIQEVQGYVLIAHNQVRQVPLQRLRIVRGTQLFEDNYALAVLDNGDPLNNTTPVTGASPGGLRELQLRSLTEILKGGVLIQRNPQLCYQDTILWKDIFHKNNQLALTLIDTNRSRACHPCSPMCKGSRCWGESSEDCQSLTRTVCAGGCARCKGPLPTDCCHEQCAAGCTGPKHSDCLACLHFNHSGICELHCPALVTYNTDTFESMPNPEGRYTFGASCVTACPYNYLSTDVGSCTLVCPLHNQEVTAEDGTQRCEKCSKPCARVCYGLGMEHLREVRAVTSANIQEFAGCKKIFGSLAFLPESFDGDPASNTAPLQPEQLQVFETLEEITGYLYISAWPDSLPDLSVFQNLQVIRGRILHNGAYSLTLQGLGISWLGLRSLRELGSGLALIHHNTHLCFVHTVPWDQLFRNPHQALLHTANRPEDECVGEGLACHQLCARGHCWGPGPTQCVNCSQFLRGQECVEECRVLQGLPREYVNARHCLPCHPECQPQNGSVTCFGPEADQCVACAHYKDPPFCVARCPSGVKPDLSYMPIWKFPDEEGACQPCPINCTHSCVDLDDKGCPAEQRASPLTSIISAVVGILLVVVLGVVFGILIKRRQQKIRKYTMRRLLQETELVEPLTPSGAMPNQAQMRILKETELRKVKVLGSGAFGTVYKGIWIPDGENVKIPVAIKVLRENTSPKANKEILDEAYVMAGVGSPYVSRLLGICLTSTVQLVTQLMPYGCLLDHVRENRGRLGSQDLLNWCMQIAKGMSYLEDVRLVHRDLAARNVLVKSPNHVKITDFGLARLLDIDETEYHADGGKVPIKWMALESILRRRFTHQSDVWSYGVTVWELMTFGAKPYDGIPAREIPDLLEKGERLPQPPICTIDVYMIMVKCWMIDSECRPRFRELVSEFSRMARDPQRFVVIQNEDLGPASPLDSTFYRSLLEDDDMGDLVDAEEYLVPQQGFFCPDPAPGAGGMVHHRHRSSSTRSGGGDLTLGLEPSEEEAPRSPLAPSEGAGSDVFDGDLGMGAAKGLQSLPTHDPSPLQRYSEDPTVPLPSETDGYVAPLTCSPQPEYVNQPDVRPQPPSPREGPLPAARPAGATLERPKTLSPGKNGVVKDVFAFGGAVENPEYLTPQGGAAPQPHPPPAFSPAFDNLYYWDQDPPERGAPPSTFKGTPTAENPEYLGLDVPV

Turning to `COc1ccc(C2C(C(=O)N3CCCC3)c3cc(OC)c(OC)cc3C(=O)N2C)cc1` (stereo not given), the viability in assay [1] was 88.5%; in assay [3], 88.5% (inactive); in assay [4], 94.3% (inactive); in assay [5] it was 102% (inactive); in assay [6] (setting [16]), 101%; in [6] (setting [17]), 102%. Besides, in assay [12], the viability was 92.8% (inactive). Also, the Her2 level in [2] was 85.5% (inactive). Moreover, the differential viability (reversal) in [6] (H69AR cells + 2 uM doxorubicin) is 0.95% (inactive). Also, the inhibition was -7.95% (inactive) in [7], -0.63% (inactive) in assay [8] and 0.655% (inactive) in assay [13]. In addition, the values for the growth inhibition in [9] and in assay [10] were -8.59% (inactive) and -0.445% (inactive), respectively. For the same compound, the viability increase in assay [11] was -1.15% (inactive). Besides, the RAM network inhibition in assay [14] was 5.28% (inactive).

As to `O=C(OCC(=O)c1ccc[nH]1)c1ccc(S(=O)(=O)N2CCCCC2)cc1`, the viability in [1] is 94%; in assay [3] it was 94% (inactive); in assay [4] it was 90.9% (inactive); in assay [5] it was 97.8% (inactive); in [6] (setting [16]) it was 81%; in assay [6] (setting [17]), 97.8%. Also, the viability in [15] was 99.8% (inactive). Further, in [2], the Her2 level was 98% (inactive). For the same compound, in assay [6] (H69AR cells + 2 uM doxorubicin), the differential viability (reversal) was 16.8% (inactive). Also, the figures for the inhibition in assay [7], in [8] and in assay [13] were -3.64% (inactive), -6.17% (inactive) and 3.25% (inactive), respectively. Moreover, the growth inhibition in [9] was -15.2% (inactive); in [10] it was -4.03% (inactive). Further, the viability increase in [11] was -0.59% (inactive). The RAM network inhibition in assay [14] was 3.17% (inactive).

For the compound `COc1ccccc1N1CCN(c2cc(=O)n(Cc3ccc(F)cc3)c(=O)[nH]2)CC1`, the viability in [1] is 99%; in assay [3], 99% (inactive); in assay [4], 44.1% (inactive); in assay [5] it was 12.1% (active); in assay [6] (setting [16]), 50.1%; in [6] (setting [17]) it was 12.1%. For the same compound, the viability in [15] was 33.6% (inactive). Moreover, the Her2 level in assay [2] was 68.5% (inactive). Further, the differential viability (reversal) in assay [6] (H69AR cells + 2 uM doxorubicin) was -38% (inactive). In addition, the inhibition in [7] is 0% (inactive); in assay [8] it was 9.17% (inactive); in [13], 1.02% (inactive). For the same compound, the growth inhibition was -0.995% (inactive) in [9] and 0.535% (inactive) in assay [10]. Also, the viability increase in [11] was -5.11% (inactive). The RAM network inhibition in assay [14] is 2.69% (inactive).

With `O=C(c1cnccn1)N(c1ccccc1)C1(C(=O)NC2CCCC2)CCCCC1`, the viability was 118% in [1]; 118% (inactive) in [3]; 96% (inactive) in assay [4]; 99.1% (inactive) in [5]; 102% in assay [6] (setting [16]); 99.1% in [6] (setting [17]). The viability in assay [12] was 96% (inactive). For the same compound, in assay [2], the Her2 level is 106% (inactive). The differential viability (reversal) in assay [6] (H69AR cells + 2 uM doxorubicin) is -2.94% (inactive). The figures for the inhibition in [7], in [8] and in assay [13] were -8.77% (inactive), -1.75% (inactive) and 1.56% (inactive), respectively. Further, the figures for the growth inhibition in [9] and in assay [10] were -9.55% (inactive) and -12.1% (inactive), respectively. The viability increase in [11] is -1.49% (inactive). Further, the RAM network inhibition in assay [14] is 3.39% (inactive).

On to `N#Cc1c2n(c(=O)[nH]c1=O)CCCCC2`, for which the viability in assay [1] is 112%; in assay [3], 112% (inactive); in assay [4] it was 96.2% (inactive); in [5] it was 103% (inactive); in assay [6] (setting [16]), 99.7%; in assay [6] (setting [17]) it was 103%. Moreover, the viability in assay [15] was 99.5% (inactive). The Her2 level in [2] was 92% (inactive). Further, in assay [6] (H69AR cells + 2 uM doxorubicin), the differential viability (reversal) was 3.5% (inactive). Further, the inhibition in assay [7] was -2.6% (inactive); in assay [8], -7.46% (inactive); in assay [13], -0.04% (inactive). In addition, the growth inhibition in assay [9] was -9.79% (inactive); in [10] it was 1.1% (inactive). The viability increase in assay [11] is 1.19% (inactive). The RAM network inhibition in assay [14] is 6.34% (inactive).
